# Calls of active or inactive are those of the source. The calls were made as follows: active = hit-call score of the fitted dose curve at least 0.9, where 1 is the maximum; inactive = score below 0.9.
# Experiments:
# Settings in all cases: mRNA level, 48 h; actives raise or lower the signal
# CYP2E1 (gene 1571) = assay: LTEA_HepaRG_CYP2E1: Life Technologies and Expression Analysis (LTEA) Assay for CYP2E1 using HepaRG (AID 2283485)
# How it was run: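 CYP2E1 transcript measured by Fluidigm qRT-PCR against three housekeeping genes in human HepaRG cells treated 48 h (top 100 uM, half-log steps, 0.5% DMSO vehicle). Gain or loss fitted relative to DMSO baseline.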
# CYP4A11 (gene 1579) = assay: LTEA_HepaRG_CYP4A11: Life Technologies and Expression Analysis (LTEA) Assay for CYP4A11 using HepaRG (AID 2283486)
# How it was run: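 HepaRG, 48 h chem exposure, 8 conc (100 uM top, half-log), 0.5% DMSO vehicle; qRT-PCR readout, housekeeping-gene normalized; bidirectional curve fit vs DMSO baseline.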
# [1] = read-out: Cytochrome P450 3A4 (Homo sapiens) (UniProt P08684); assay: LTEA_HepaRG_CYP3A4: Life Technologies and Expression Analysis (LTEA) Assay for CYP3A4 using HepaRG (AID 2283487)
# How it was run: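 Differentiated HepaRG cells, plated 48 h, then dosed 48 h in serum-free induction medium with 0.5% DMSO, 8 half-log concentrations up to 100 uM, duplicate. CYP3A4 mRNA by qRT-PCR, normalized to ACTB/GAPDH/POLR2A; bidirectional fit versus DMSO.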
# [2] = read-out: Pro-epidermal growth factor (Homo sapiens) (UniProt P01133); assay: LTEA_HepaRG_EGF: Life Technologies and Expression Analysis (LTEA) Assay for Epidermal growth factor (EGF) using HepaRG (AID 2283489)
# How it was run: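 HepaRG, 48 h dosing, 100 uM top, half-log x8, 0.5% DMSO. Readout: TaqMan qRT-PCR (Fluidigm array), housekeeping-normalized. Gain or loss of signal fit vs DMSO.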
# [3] = read-out: Early growth response protein 1 (EGR1) transcription factor, EGR1 (gene 1958); assay: LTEA_HepaRG_EGR1: Life Technologies and Expression Analysis (LTEA) Assay for Early growth response protein 1 (EGR1) transcription factor using HepaRG (AID 2283490)
# How it was run: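 EGR1 expression change in human HepaRG after 48 h chemical exposure, assessed by housekeeping-normalized qRT-PCR; concentration-response up to 100 uM, fitted in both directions against DMSO controls.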
# [4] = read-out: Cytochrome P450 3A7 (Homo sapiens) (UniProt P24462); assay: LTEA_HepaRG_CYP3A7: Life Technologies and Expression Analysis (LTEA) Assay for CYP3A7 using HepaRG (AID 2283492)
# How it was run: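 Human HepaRG liver cells, 48 h post-plating, switched to serum-free induction medium and exposed in duplicate for 48 h. Dosing: 100 uM top, half-log dilutions, 8 points, 0.5% DMSO vehicle. Read-out: CYP3A7 mRNA, gain or loss fitted against DMSO baseline.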
# CYP3A5 (gene 1577) = assay: LTEA_HepaRG_CYP3A5: Life Technologies and Expression Analysis (LTEA) Assay for CYP3A5 using HepaRG (AID 2283493)
# How it was run: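 mRNA levels were quantified by qRT-PCR on Fluidigm arrays and normalized to three housekeeping genes. Differentiated HepaRG cells received 48 h exposure (top 100 uM, half-log steps, 0.5% DMSO vehicle, duplicate); bidirectional fitting versus DMSO.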
# [5] = read-out: Cytochrome P450 7A1 (Homo sapiens) (UniProt P22680); assay: LTEA_HepaRG_CYP7A1: Life Technologies and Expression Analysis (LTEA) Assay for Cytochrome P450 7A1 (CYP7A1) using HepaRG (AID 2283496)
# How it was run: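 HepaRG, 48 h exposure, 8-pt half-log series from 100 uM, 0.5% DMSO vehicle, duplicates. Readout: TaqMan qRT-PCR mRNA vs three housekeeping genes; bidirectional curve fit against DMSO baseline.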
# [6] = read-out: Glutathione S-Transferase (GSTA2), GSTA2 (gene 2939); assay: LTEA_HepaRG_GSTA2: Life Technologies and Expression Analysis (LTEA) Assay for Glutathione S-Transferase (GSTA2) using HepaRG (AID 2283497)
# How it was run: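 Oxidative-stress marker GSTA2 is quantified by TaqMan qRT-PCR in HepaRG cultures treated 48 h across an eight-point range to 100 uM. Expression is normalized to endogenous controls and compared with 0.5% DMSO vehicle.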
# [7] = read-out: Glutamate-cysteine ligase catalytic (GCLC), GCLC (gene 2729); assay: LTEA_HepaRG_GCLC: Life Technologies and Expression Analysis (LTEA) Assay for Glutamate-cysteine ligase catalytic (GCLC) using HepaRG (AID 2283498)
# How it was run: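 Oxidative-stress marker GCLC is measured as mRNA change in human HepaRG liver cells after 48 h chemical treatment in 0.5% DMSO, eight concentrations from 100 uM. Activity is fitted bidirectionally against vehicle.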
# [8] = read-out: growth arrest and DNA damage 45 (GADD45G), GADD45G (gene 10912); assay: LTEA_HepaRG_GADD45G: Life Technologies and Expression Analysis (LTEA) Assay for growth arrest and DNA damage 45 (GADD45G) using HepaRG (AID 2283499)
# How it was run: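 Gain or loss of GADD45G mRNA, quantified by TaqMan qRT-PCR against three housekeeping genes, is fitted in both directions relative to 0.5% DMSO. Human HepaRG cultures receive test chemical for 48 h at up to 100 uM.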
# [9] = read-out: Glutamate-cysteine ligase regulatory (GCLM), GCLM (gene 2730); assay: LTEA_HepaRG_GCLM: Life Technologies and Expression Analysis (LTEA) Assay for Glutamate-cysteine ligase regulatory (GCLM) using HepaRG (AID 2283500)
# How it was run: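 GCLM expression quantified by qRT-PCR, normalized to three housekeeping genes, after 48 h chemical treatment of HepaRG cells in duplicate at 8 concentrations (top 100 uM, half-log steps, 0.5% DMSO). Changes fitted both directions against vehicle.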
# [10] = read-out: Glutathione S-transferase M3 (GSTM3), GSTM3 (gene 2947); assay: LTEA_HepaRG_GSTM3: Life Technologies and Expression Analysis (LTEA) Assay for Glutathione S-transferase M3 (GSTM3) using HepaRG (AID 2283501)
# How it was run: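 HepaRG, plated 48 h, then serum-free induction medium; test chemical 48 h, duplicate; 100 uM top, half-log x8, 0.5% DMSO. Read-out: GSTM3 mRNA (TaqMan qRT-PCR, Fluidigm array). Bidirectional fit vs DMSO.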
# [11] = read-out: Heat shock 70 kDa protein 1 (HSPA1A), gene 3303; assay: LTEA_HepaRG_HSPA1A: Life Technologies and Expression Analysis (LTEA) Assay for Heat shock 70 kDa protein 1 (HSPA1A) using HepaRG (AID 2283502)
# How it was run: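 HSPA1A expression measured by qRT-PCR with ACTB/GAPDH/POLR2A normalization; curves fitted in both directions relative to DMSO vehicle. Exposure: 48 h in HepaRG cells, duplicate 8-point half-log series from 100 uM, 0.5% DMSO, serum-free induction medium.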
# [12] = read-out: Hypoxia-inducible factor 1-alpha (Homo sapiens) (UniProt Q16665); assay: LTEA_HepaRG_HIF1A: Life Technologies and Expression Analysis (LTEA) Assay for Hypoxia-inducible factor 1 (HIF1A) Trancription factor using HepaRG (AID 2283503)
# How it was run: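 HIF1A transcript level read by qRT-PCR (ACTB, GAPDH, POLR2A normalization) after 48 h chemical exposure of HepaRG cultures. Eight half-log concentrations, top 100 uM, 0.5% DMSO vehicle, duplicates; bidirectional curve fit against DMSO baseline.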
# [13] = read-out: 3-Hydroxy-3-Methylglutaryl-CoA Synthase 2 (HMGCS2), HMGCS2 (gene 3158); assay: LTEA_HepaRG_HMGCS2: Life Technologies and Expression Analysis (LTEA) Assay for 3-Hydroxy-3-Methylglutaryl-CoA Synthase 2 (HMGCS2) using HepaRG (AID 2283504)
# How it was run: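 HepaRG, plated 48 h then switched to serum-free induction media; cmpd 8-pt, max 100 uM, 1/2-log, 0.5% DMSO, n=2, 48 h. HMGCS2 mRNA by Fluidigm TaqMan qRT-PCR, ACTB/GAPDH/POLR2A norm; bidirectional fit vs DMSO.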
# HGF (gene 3082) = assay: LTEA_HepaRG_HGF: Life Technologies and Expression Analysis (LTEA) Assay for Hepatocyte Growth Facto (HGF) using HepaRG (AID 2283505)
# How it was run: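 Read-out is HGF transcript level by qRT-PCR, normalized to three housekeeping genes, fitted bidirectionally against 0.5% DMSO vehicle. Human HepaRG cells received test chemicals for 48 h at up to 100 uM.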
# [14] = read-out: Insulin Like Growth Factor 1 (IGF1), IGF1 (gene 3479); assay: LTEA_HepaRG_IGF1: Life Technologies and Expression Analysis (LTEA) Assay for Insulin Like Growth Factor 1 (IGF1) using HepaRG (AID 2283506)
# How it was run: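 Expression measured by TaqMan qRT-PCR on a Fluidigm array, with three housekeeping genes for normalisation, after 48 h treatment of HepaRG cells. Top concentration 100 uM with half-log steps, 0.5% DMSO vehicle, bidirectional fit.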
# [15] = read-out: Intercellular Adhesion Molecule 1 (ICAM1), ICAM1 (gene 3383); assay: LTEA_HepaRG_ICAM1: Life Technologies and Expression Analysis (LTEA) Assay for Intercellular Adhesion Molecule 1 (ICAM1) using HepaRG (AID 2283507)
# How it was run: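 Readout is qRT-PCR mRNA level, normalized to three housekeeping genes and fitted bidirectionally against 0.5% DMSO vehicle. Human HepaRG cultures received compound for 48 h, top concentration 100 uM with half-log dilutions.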
# [16] = read-out: Insulin-like growth factor-binding protein 1 (IGFBP1), IGFBP1 (gene 3484); assay: LTEA_HepaRG_IGFBP1: Life Technologies and Expression Analysis (LTEA) Assay for Insulin-like growth factor-binding protein 1 (IGFBP1) using HepaRG (AID 2283508)
# How it was run: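 Thawed HepaRG cells are plated for 48 h, switched to serum-free induction medium, then dosed in duplicate for another 48 h (100 uM top, half-log steps). Lysates in RLT go to qRT-PCR, and gain or loss of signal is fitted relative to vehicle.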
# Chain of Hypoxia-inducible factor 1-alpha (Homo sapiens) (Q16665 whole entry, looked up): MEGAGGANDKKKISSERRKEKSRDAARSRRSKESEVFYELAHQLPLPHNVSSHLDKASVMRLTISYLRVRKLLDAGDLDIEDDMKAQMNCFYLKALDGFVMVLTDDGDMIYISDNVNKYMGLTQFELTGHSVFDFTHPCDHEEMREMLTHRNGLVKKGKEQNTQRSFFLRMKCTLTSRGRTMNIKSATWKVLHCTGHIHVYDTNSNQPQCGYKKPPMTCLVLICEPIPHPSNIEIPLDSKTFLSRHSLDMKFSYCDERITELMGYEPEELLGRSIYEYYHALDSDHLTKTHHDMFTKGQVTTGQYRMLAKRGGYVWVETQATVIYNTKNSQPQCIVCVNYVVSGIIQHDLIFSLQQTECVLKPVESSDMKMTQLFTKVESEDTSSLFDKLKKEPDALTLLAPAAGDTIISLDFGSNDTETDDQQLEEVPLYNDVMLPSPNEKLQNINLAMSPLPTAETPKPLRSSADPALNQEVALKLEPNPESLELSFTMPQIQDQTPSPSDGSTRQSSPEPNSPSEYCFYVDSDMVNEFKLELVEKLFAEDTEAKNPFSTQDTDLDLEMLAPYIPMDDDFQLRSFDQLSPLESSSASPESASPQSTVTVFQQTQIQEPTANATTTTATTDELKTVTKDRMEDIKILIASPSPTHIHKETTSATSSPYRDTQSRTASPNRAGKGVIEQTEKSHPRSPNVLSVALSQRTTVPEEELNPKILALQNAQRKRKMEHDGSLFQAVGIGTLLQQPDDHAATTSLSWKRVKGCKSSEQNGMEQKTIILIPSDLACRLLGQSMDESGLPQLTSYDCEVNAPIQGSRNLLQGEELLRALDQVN
# Chain of Cytochrome P450 3A4 (Homo sapiens) (P08684 whole entry, looked up): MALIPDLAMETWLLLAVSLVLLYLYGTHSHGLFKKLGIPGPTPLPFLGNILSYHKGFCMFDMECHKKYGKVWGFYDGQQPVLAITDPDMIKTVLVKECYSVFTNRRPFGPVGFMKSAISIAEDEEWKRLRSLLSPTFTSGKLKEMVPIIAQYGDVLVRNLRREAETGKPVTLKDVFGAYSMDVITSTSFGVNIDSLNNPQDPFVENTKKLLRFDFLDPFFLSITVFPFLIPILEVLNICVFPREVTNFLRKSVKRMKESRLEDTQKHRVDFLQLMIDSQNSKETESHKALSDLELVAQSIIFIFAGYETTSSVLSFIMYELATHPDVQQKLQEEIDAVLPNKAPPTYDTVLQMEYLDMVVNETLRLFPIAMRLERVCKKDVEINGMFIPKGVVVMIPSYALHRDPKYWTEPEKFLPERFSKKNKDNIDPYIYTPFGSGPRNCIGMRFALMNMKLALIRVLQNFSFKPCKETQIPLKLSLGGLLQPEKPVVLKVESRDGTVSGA
# Chain of Cytochrome P450 3A7 (Homo sapiens) (P24462 whole entry, looked up): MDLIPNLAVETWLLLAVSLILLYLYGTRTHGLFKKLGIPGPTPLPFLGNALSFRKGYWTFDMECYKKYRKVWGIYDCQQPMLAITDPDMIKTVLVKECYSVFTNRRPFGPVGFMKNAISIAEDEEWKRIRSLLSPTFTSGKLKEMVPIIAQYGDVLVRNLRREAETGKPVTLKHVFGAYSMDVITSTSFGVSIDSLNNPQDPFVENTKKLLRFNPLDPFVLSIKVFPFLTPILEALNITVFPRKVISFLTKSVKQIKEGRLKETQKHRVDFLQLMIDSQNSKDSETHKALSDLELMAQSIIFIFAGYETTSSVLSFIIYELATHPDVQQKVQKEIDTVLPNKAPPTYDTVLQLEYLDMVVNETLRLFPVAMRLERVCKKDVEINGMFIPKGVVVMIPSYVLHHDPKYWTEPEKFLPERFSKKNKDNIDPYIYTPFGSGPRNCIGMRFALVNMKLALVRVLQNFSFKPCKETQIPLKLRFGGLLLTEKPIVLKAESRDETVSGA
smiles,measurement,setting,value
ClC1(Cl)C2(Cl)C3(Cl)C4(Cl)C(Cl)(Cl)C5(Cl)C3(Cl)C1(Cl)C5(Cl)C24Cl (stereo not given),AC50,CYP2E1 (gene 1571),4.06 µM (active)
same,AC50,CYP4A11 (gene 1579),20 µM (active)
same,AC50,[1],4.01 µM (active)
same,outcome,[2],inactive
same,outcome,[3],inactive
same,AC50,[4],4.64 µM (active)
same,outcome,CYP3A5 (gene 1577),inactive
same,outcome,[5],inactive
same,outcome,[6],inactive
same,outcome,[7],inactive
same,outcome,[8],inactive
same,outcome,[9],inactive
same,outcome,[10],inactive
same,outcome,[11],inactive
same,outcome,[12],inactive
same,outcome,[13],inactive
same,outcome,HGF (gene 3082),inactive
same,outcome,[14],inactive
same,outcome,[15],inactive
same,outcome,[16],inactive
O=C(O)C(F)(F)C(F)(F)C(F)(F)C(F)(F)C(F)(F)C(F)(F)F,outcome,CYP2E1 (gene 1571),inactive
same,AC50,CYP4A11 (gene 1579),18.6 µM (active)
same,outcome,[1],inactive
same,outcome,[2],inactive
same,outcome,[3],inactive
same,AC50,[4],35 µM (active)
same,outcome,CYP3A5 (gene 1577),inactive
same,outcome,[5],inactive
same,outcome,[6],inactive
same,outcome,[7],inactive
same,outcome,[8],inactive
same,outcome,[9],inactive
same,outcome,[10],inactive
same,outcome,[11],inactive
same,outcome,[12],inactive
same,AC50,[13],22 µM (active)
same,outcome,HGF (gene 3082),inactive
same,outcome,[14],inactive
same,outcome,[15],inactive
same,outcome,[16],inactive
CC12CC1(C)C(=O)N(c1cc(Cl)cc(Cl)c1)C2=O (stereo not given),AC50,CYP2E1 (gene 1571),16.6 µM (active)
same,AC50,CYP4A11 (gene 1579),9.13 µM (active)
same,AC50,[1],5.34 µM (active)
same,outcome,[2],inactive
same,outcome,[3],inactive
same,outcome,[4],inactive
same,outcome,CYP3A5 (gene 1577),inactive
same,AC50,[5],16.9 µM (active)
same,outcome,[6],inactive
same,outcome,[7],inactive
same,outcome,[8],inactive
same,outcome,[9],inactive
same,outcome,[10],inactive
same,outcome,[11],inactive
same,outcome,[12],inactive
same,AC50,[13],21.6 µM (active)
same,outcome,HGF (gene 3082),inactive
same,AC50,[14],18.6 µM (active)
same,outcome,[15],inactive
same,outcome,[16],inactive
O=C(Nc1ccc2[nH]ccc2c1)c1cc2cc(F)ccc2n1Cc1cccc(F)c1,AC50,CYP2E1 (gene 1571),21.9 µM (active)
same,AC50,CYP4A11 (gene 1579),16.6 µM (active)
same,AC50,[1],83.5 µM (active)
same,outcome,[2],inactive
same,outcome,[3],inactive
same,AC50,[4],75.6 µM (active)
same,AC50,CYP3A5 (gene 1577),92.9 µM (active)
same,AC50,[5],30.7 µM (active)
same,AC50,[6],31.2 µM (active)
same,AC50,[7],23.6 µM (active)
same,outcome,[8],inactive
same,AC50,[9],27.8 µM (active)
same,outcome,[10],inactive
same,AC50,[11],90.7 µM (active)
same,AC50,[12],84.5 µM (active)
same,AC50,[13],30.2 µM (active)
same,outcome,HGF (gene 3082),inactive
same,AC50,[14],33.1 µM (active)
same,AC50,[15],12.6 µM (active)
same,AC50,[16],27.2 µM (active)
C=CC(=O)OCCCCCC(C)C,outcome,CYP2E1 (gene 1571),inactive
same,outcome,CYP4A11 (gene 1579),inactive
same,outcome,[1],inactive
same,outcome,[2],inactive
same,outcome,[3],inactive
same,outcome,[4],inactive
same,outcome,CYP3A5 (gene 1577),inactive
same,outcome,[5],inactive
same,outcome,[6],inactive
same,outcome,[7],inactive
same,outcome,[8],inactive
same,outcome,[9],inactive
same,outcome,[10],inactive
same,outcome,[11],inactive
same,outcome,[12],inactive
same,outcome,[13],inactive
same,outcome,HGF (gene 3082),inactive
same,outcome,[14],inactive
same,outcome,[15],inactive
same,outcome,[16],inactive
